Screens (PubChem)
In the library only some 19% were active in any assay of this set; here they are far more common.
DT40 TDP1 CPT: growth inhibition of DT40 Tdp1-/-;hTDP1 cells with camptothecin (screen for TDP1 inhibitors) | chicken DT40 Tdp1-/-;hTDP1 cells + 20 nM CPT, ATP luminescence, 48 h | Potency, µM (titrated, usually from 46.2 µM), for inactives: top-dose activity change, negative = growth inhibition, most hits filed as inhibitors | 420,000 tested, 12% active | AID 686979; also: potency is read from the fitted curve at half-maximal effect; nearly all actives have a fitted effect of over 55% in size
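Cell growth measured by CellTiter-Glo luminescence after a minimum 48 h, 37 C compound exposure with 20 nM CPT in Tdp1-knockout DT40 cells stably expressing hTDP1, seeded 400/well; qHTS titration format.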
IL-1B inflam inh: blocks inflammasome-driven IL-1 beta release. THP-1 LPS/ATP IL-1B secretion, AlphaLISA, 16 h; stronger effect = lower value. activity change, % at 57.5 µM. 360,000 tested, 4.7% active. AID 743279; in the data active = activity change below about -50%; inconclusive = mostly about -30% to -49%
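Secreted IL-1B measured by AlphaLISA bead assay after 16 h compound exposure of THP-1 cells; compounds (final up to 57.5 uM) added 1 h before LPS (250 ng/mL) and ATP (1.25 mM) stimulation; lower signal means less secretion.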
TDP1 cell noCPT: qHTS for Inhibitors of human tyrosyl-DNA phosphodiesterase 1 (TDP1): qHTS in cells in absence of CPT | Potency, µM (highest dose often 46.2 µM), for inactives: at the highest dose activity change, negative = growth inhibition, hits mostly inhibitors | 420,000 tested, 15% active | DT40 Tdp1-/- hTDP1 cells, no CPT, ATP luminescence, 48 h | AID 686978, 2013; also: potency is read from the fitted curve at half-maximal effect; nearly all actives have a fitted effect of over 55% in size
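Growth kinetics read by CellTiter-Glo luminescence after ≥48 hr at 37 °C. Cells: DT40 Tdp1-/- stably carrying human TDP1, 400 per well, compound exposure in the absence of CPT (DMSO vehicle).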
HT1080NT lethal: kills 2HG-producing HT-1080-NT fibrosarcoma cells. AID 686970. HT-1080-NT fibrosarcoma viability, CellTiter-Glo ATP luminescence, 48 h. 360,000 tested, 1.6% active. Potency, µM (series often up to 46.1 µM), without a hit: at the top dose activity, negative = less viability, actives largely listed as cytotoxic;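 also: NT is the 2HG producing partner of a matched IDH1 knockdown line; potency is read from the fitted curve at half-maximal effect; 0% = DMSO-treated cells and -100% = media-only wells without cells; nearly all actives have a fitted effect of over 55% in size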
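Read-out is CellTiter-Glo luminescence after 10 minutes at room temperature, following 48 hours' compound treatment of HT-1080-NT cells (750 cells/well, RPMI, 5% FBS, 37 degrees C).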
HT1080 IDH1KD tx: kills HT-1080 cells with IDH1 knockdown. HT-1080 IDH1 knockdown viability, ATP luminescence, 48 h. Potency, µM (highest dose often 46.1 µM), inactives show top-dose activity, negative = toxicity, usual class: cytotoxic. 360,000 tested, 2% active;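 also: potency is read from the fitted curve at half-maximal effect; 0% = DMSO wells and -100% = cell-free medium wells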
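CellTiter-Glo luminescence after 48 h compound exposure at 37 degrees C of IDH1-knockdown HT-1080 cells in 5% FBS RPMI. %Activity scaled between DMSO wells and cell-free media wells, with curves fitted and assigned curve classes.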
An asterisk follows results filed as active; ? = inconclusive; nt = no result shown. Unless noted, calls follow the shape of the dose curve; as a rule, active = well fitted curve in the direction sought with a large enough effect; inconclusive = small, poorly fitted or top-dose-only effect, or another doubt; inactive = no such curve, though single readings can be large; an effect the other way counts as inactive or inconclusive. Unless noted, % is scaled to controls: 0 for no effect and ±100 for the full control effect.

SMILES	DT40 TDP1 CPT	IL-1B inflam inh	TDP1 cell noCPT	HT1080NT lethal	HT1080 IDH1KD tx
CC1CCC(NC(=O)C2CC(=O)N(c3ccc4c(c3)OCCO4)C2)CC1 (centres undefined)	9%	15	6%	2%	-9%
CCOC(=O)c1nc(Nc2ccc(C(=O)OCC(C)C)cc2)c2ccccc2n1	6.5µM*	nt	6.5µM*	nt	nt
CCOc1ccc(-n2cc(C(=O)Nc3ccc(Cl)cn3)c3cc(OC)c(OC)cc3c2=O)cc1	2.9µM*	-5	-27%	-7%	1%
CCOc1[nH]n(-c2ccccc2)c(=O)c1C=Nc1ccc(Cl)cc1	?	0	15µM*	-4%	-6%
O=C(Nc1ccccc1)C1=C[C@@H](C2CCCCC2)C[C@@H](OCc2ccc(CO)cc2)O1	18µM*	0	23µM*	-18%	-22%
Cc1cc(C)cc(N2C(=O)CSC23C(=O)N(CC(=O)NC2CCCCC2)c2ccccc23)c1 (centres undefined)	21µM*	nt	?	nt	nt
COc1ccc(C)cc1COC(=O)c1[nH]c(C)c(C(C)=O)c1C	21µM*	35	16µM*	-1%	-19%
CCN(CC)S(=O)(=O)c1ccc2[nH]c(=O)cc(C(=O)Nc3ccc(C)c(S(=O)(=O)N(CC)CC)c3)c2c1	?	-17	23µM*	-20%	?
Cc1ccc(CNCc2ccc3c(c2)n(C)c(=O)n3C)cc1	-15%	nt	-15%	nt	nt
COC(=O)[C@@H]1[C@H]2SC(C)(C)[C@H](C(=O)OC)N2C(=O)N1Cc1cc2ccccc2n1S(=O)(=O)c1ccccc1	?	nt	13µM*	nt	nt
O=S(=O)(c1ccccc1)c1nc(-c2ccccc2)oc1N1CCCC1	-1%	-6	-8%	17%	17%
Cc1ccc(NC(=O)CC2Nc3ccccc3NC2=O)cc1C (centres undefined)	-23%	nt	-8%	nt	nt
CCOc1ccc2[nH]c(=O)c(CN(CCCN3CCOCC3)C(=O)Nc3ccc(F)cc3)cc2c1	-2%	-1	11%	-2%	-2%
O=c1[nH]c(=S)[nH]c2c1C(c1cccc(C(F)(F)F)c1)OC(CCc1ccccc1)C2 (centres undefined)	?	4	?	?	?
CC(=O)Nc1ccc(C(=O)N/N=C/c2ccccc2OCc2ccccc2)cc1	?	13	21µM*	16µM*	21µM*
COc1ccc(N2CCN(C(CNC(=O)C(=O)NCCCN(C)C)c3cccnc3)CC2)cc1 (centres undefined)	-3%	nt	-29%	nt	nt
COc1cc(C(=S)N2CCOCC2)cc(OC)c1OS(=O)(=O)c1ccc(Cl)cc1	?	1	?	-2%	-5%
CC(=O)NC12CC3CC(C)(C1)CC(NC(C)=O)(C3)C2	-3%	-6	-6%	5%	-1%
COc1ccc(OC)c(-c2cc(C(=O)Nc3c(C)nn(Cc4ccccc4Cl)c3C)no2)c1	15µM*	-28	23µM*	11%	-6%
O=C(Nc1ccncc1)Nc1cccc(C(F)(F)F)c1	?	-2	15µM*	7%	-9%
CNS(=O)(=O)c1cc(-c2nnc(N3CCOCC3)c3ccccc23)ccc1C	-1%	16	-3%	7%	-1%
Clc1cccc(-c2csc(-c3nc(-c4ccc(Br)s4)cs3)n2)c1	-1%	nt	-2%	nt	nt
COCC(=O)Oc1cc(-c2ccc(C)cc2C)c(OC(=O)COC)c(-c2ccc(C)cc2C)c1	10µM*	?	9.2µM*	-24%	?
Cc1ccc(S(=O)(=O)N2CCOCC2)cc1C(=O)N1CCN(Cc2ccccc2)CC1	-13%	-13	-9%	11%	22%
CN(CCC#N)C(=O)COC(=O)c1ccc(Cl)c(S(N)(=O)=O)c1	8%	-6	8%	17%	15%
SMILES	DT40 TDP1 CPT	IL-1B inflam inh	TDP1 cell noCPT	HT1080NT lethal	HT1080 IDH1KD tx
Cc1ccc(-n2ncc3c2CCCC3NC(=O)c2csnn2)cc1C (centres undefined)	?	0	?	1%	-7%
CCCOC(=O)c1ccc(NC(=O)Cn2nnc3sc4c(c3c2=O)CCC(C(C)(C)C)C4)cc1 (centres undefined)	18µM*	nt	8.2µM*	nt	nt
COc1ccc2c(c1)[nH]c1c(N3CCSCC3)ncnc12	7.3µM*	nt	8.2µM*	?	15µM*
CNC(=S)N/N=C/c1ccc(OCC(=O)Nc2c(C)cc(C)cc2C)c(OC)c1	21µM*	42	?	-21%	-15%
CCn1c(SCC(=O)NNC(=O)c2ccc(C)cc2)nnc1-c1ccncc1	-26%	15	21µM*	2%	5%
CCn1c(=O)c(CCC(=O)N2CCOCC2)c(C)c2c(C)nn(-c3ccccc3)c21	?	?	21µM*	-24%	-19%
Cc1cccc(-c2cc(C(=O)Nc3c(C)n(C)n(-c4ccccc4)c3=O)c3ccccc3n2)c1	26µM*	-5	15µM*	-15%	4%
CC(C)Nc1nc(NCCN2CCCC2)c2sc(-c3ccccc3)cc2n1	6.5µM*	nt	13µM*	?	?
Oc1cccc(C=NNc2ccccn2)c1	-24%	-87*	-19%	14%	13%
COc1ccc(C(=O)NCc2ccc(-c3nc4ccccc4s3)cc2)cc1	1%	-7	-18%	-6%	-25%
COc1ccc(C(N)c2csc(Nc3nncc4ccccc34)n2)cc1 (centres undefined)	?	-17	?	?	?
Cc1ccc(NC(=O)c2sc3nc(-c4ccc(F)cc4)cn3c2C)c(C)c1	-21%	nt	?	nt	nt
